Screens (PubChem)
A selection: hits, their analogues and other compounds. The true share with any hit is near 19%.
TGFb SMAD3 inh: inhibitors of TGF-b signaling; HepG2 CAGA-GFP TGF-b/SMAD3 reporter, GFP fluorescence, 18 h; TGF-beta stimulated, 500 pg/mL final; Potency, µM (series often up to 46.1 µM), for the others: top-dose activity, negative = inhibition, usual class: inhibitors; 410,000 compounds, 1.2% hits; AID 588855; also: potency is read from the fitted curve at half-maximal effect; % is scaled to controls: 0 for no effect and ±100 for the full control effect; nearly all actives have a fitted effect of over 65% in size
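Read-out: total well GFP (ex488/em500-530) summed from mean per-cell fluorescence. Cells: HEPG2 CAGA-GFP, 1% FBS DMEM, 18 h at 37 degrees C with 500 pg/mL final TGF-beta. Unstimulated wells served as the full-inhibition control; stimulated DMSO wells = 0%.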
TDP1 inh: TDP1 (human) enzyme inhibition | Q9NUW8 | recombinant TDP1, AlphaScreen DNA substrate cleavage | Potency, µM (titrated, usually from 130 µM), for inactives: at the highest dose activity change, negative = inhibition, usual class: inhibitors | 350,000 compounds, 0.28% hits; also: potency is read from the fitted curve at half-maximal effect; % is scaled to controls: 0 for no effect and ±100 for the full control effect; nearly all actives have a fitted effect of over 40% in size
Target sequence (Q9NUW8 whole entry, looked up): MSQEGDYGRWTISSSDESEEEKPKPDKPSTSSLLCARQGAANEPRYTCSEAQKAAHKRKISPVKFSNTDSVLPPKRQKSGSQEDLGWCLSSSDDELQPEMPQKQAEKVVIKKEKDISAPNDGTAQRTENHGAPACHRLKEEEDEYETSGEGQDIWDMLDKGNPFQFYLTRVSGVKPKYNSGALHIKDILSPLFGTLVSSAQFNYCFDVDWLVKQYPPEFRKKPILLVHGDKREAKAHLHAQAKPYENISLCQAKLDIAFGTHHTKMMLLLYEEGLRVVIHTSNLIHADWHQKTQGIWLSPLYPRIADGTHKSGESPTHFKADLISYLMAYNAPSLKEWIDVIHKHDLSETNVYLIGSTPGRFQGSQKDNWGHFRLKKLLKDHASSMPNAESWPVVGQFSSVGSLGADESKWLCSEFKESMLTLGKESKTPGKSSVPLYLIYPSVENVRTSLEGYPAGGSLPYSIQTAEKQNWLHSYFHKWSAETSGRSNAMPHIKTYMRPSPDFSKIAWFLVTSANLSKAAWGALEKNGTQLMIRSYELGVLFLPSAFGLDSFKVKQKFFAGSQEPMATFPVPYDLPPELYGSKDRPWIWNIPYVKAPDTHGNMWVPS
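Signal: AlphaScreen proximity between streptavidin donor and anti-FITC acceptor beads on intact substrate. Reaction: Tdp1 1 nM, substrate 15 nM final, 5 min RT after 15 min compound preincubation.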
HepG2 tox: kills HepG2 cells in TGF-b inhibitor counter-screen; HepG2 CAGA-GFP viability, ATP luminescence, 18 h; Potency, µM (titrated, usually from 46.1 µM), for inactives: at the highest dose activity change, negative = cytotoxicity, most hits filed as cytotoxic; 410,000 compounds, 0.76% hits; also: potency is read from the fitted curve at half-maximal effect
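CellTiter-Glo luminescence gave cytotoxicity after 18 hours at 37 degrees C. The cells were HepG2 CAGA-GFP in 1% FBS DMEM, stimulated with 500 pg/mL TGF-beta after compound addition. %Activity was normalised to no-cell wells (complete cell-killing) and DMSO (no toxicity), and curves were fitted and classified.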
IL-1B inflam inh: blocks inflammasome-driven IL-1 beta release | activity change, % at 57.5 µM | 360,000 compounds, 4.7% hits | THP-1 LPS/ATP IL-1B secretion, AlphaLISA, 16 h; active compounds read low; in the data active = activity change below about -50%; inconclusive = mostly about -30% to -49%; also: % is scaled to controls: 0 for no effect and ±100 for the full control effect
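THP-1 cells pretreated 1 hr with compounds (up to 57.5 uM final), then stimulated with LPS (250 ng/mL final) plus ATP (1.25 mM final); secreted IL-1B measured by AlphaLISA after 16 hr, decreased signal indicating inhibition.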
TDP1 cell CPT: growth inhibition of DT40 Tdp1-/-;hTDP1 cells with camptothecin (screen for TDP1 inhibitors) | Potency, µM (titrated, usually from 46.2 µM), inactives show top-dose activity change, negative = growth inhibition, hits mostly inhibitors | chicken DT40 Tdp1-/-;hTDP1 cells + 20 nM CPT, ATP luminescence, 48 h | 420,000 compounds, 12% hits; also: potency is read from the fitted curve at half-maximal effect; % is scaled to controls: 0 for no effect and ±100 for the full control effect; nearly all actives have a fitted effect of over 55% in size
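Chicken DT40 Tdp1-/- cells stably complemented with human TDP1 were seeded at 400 cells/well in medium containing 20 nM camptothecin, exposed to pin-transferred compounds, and grown at 37 °C for at least 48 hr. Viability was read as ATP luminescence.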
DT40 TDP1 no CPT: qHTS for Inhibitors of human tyrosyl-DNA phosphodiesterase 1 (TDP1): qHTS in cells in absence of CPT | DT40 Tdp1-/- hTDP1 cells, no CPT, ATP luminescence, 48 h | Potency, µM (titrated, usually from 46.2 µM), for the others: at the top dose activity change, negative = growth inhibition, usual class: inhibitors | 420,000 compounds, 15% hits | AID 686978, 2013; also: potency is read from the fitted curve at half-maximal effect; % is scaled to controls: 0 for no effect and ±100 for the full control effect; nearly all actives have a fitted effect of over 55% in size
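Growth kinetics read by CellTiter-Glo luminescence after ≥48 hr at 37 °C. Cells: DT40 Tdp1-/- stably carrying human TDP1, 400 per well, compound exposure in the absence of CPT (DMSO vehicle).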
Numbers without * were called inactive; ? = inconclusive; nt = no result given; [ ] = another dose, or the depositor's remark. Unless noted, calls follow the shape of the dose curve; as a rule, active = well fitted curve in the direction sought with a large enough effect; inconclusive = small, poorly fitted or top-dose-only effect, or another doubt; inactive = no such curve, though single readings can be large; an effect the other way counts as inactive or inconclusive.

SMILES	TGFb SMAD3 inh	TDP1 inh	HepG2 tox	IL-1B inflam inh	TDP1 cell CPT	DT40 TDP1 no CPT
COc1ccccc1CC(=O)Nc1ccc(-c2nnc(-c3ccco3)o2)cc1	-6%	3%	1%	?	?	16µM*
C[C@@]12CCC3c4ccc(O)cc4CCC3C1CCC2O (some centres not stated)	nt	5%	nt	nt	?	?
CC(C)C(=O)N(c1cc2sc(=O)oc2c2ccccc12)S(=O)(=O)c1cccs1	?	8%	-42%	-18	18µM*	12µM*
CCC(=O)c1ccc(N2CCN(S(=O)(=O)c3ccccc3)CC2)c(F)c1	12%	9%	-5%	23	-24%	?
CN(C)CCCn1c2c(c(SCC(=O)Nc3ccc4c(c3)OCCO4)nc1=O)CCCC2	-1%	nt	-16%	-19	-18%	?
O=C(COC(=O)c1ccc(F)c(S(=O)(=O)N2CCOCC2)c1)NCCc1ccccc1	-9%	3%	-9%	-17	-12%	-4%
O=C(N/N=C/c1ccncc1)c1cc2ccccc2o1	6%	5%	5%	-52*	5%	-7%
CCn1c2ccccc2c2cc(/C=N/n3cn[nH]c3=S)ccc21	?	8%	-50%	-12	?	?
O=C(/C=C/c1ccccc1O)c1ccccc1	-7%	nt	-33%	-54*	21µM*	15µM*
CCOC(=O)c1cnc2c(C)cc(Cl)cc2c1NCCCN1CCOCC1	1%	1%	13%	-73*	-25%	?
CCOc1ccc(-n2c(SCC(=O)Nc3ccc(Br)cc3)nc3n[nH]c(C)c3c2=N)cc1	?	4%	-77%	-1	13µM*	7.3µM*
CCC(=O)NC(C)c1nc2ccccc2n1C (configuration not stated)	3%	-1%	0%	-15	4%	-7%
Cc1cc2c(cc1C)C(c1cccc([N+](=O)[O-])c1)CC(=O)N2 (configuration not stated)	-27%	-1%	-3%	14	23µM*	18µM*
CCOc1ccc(-n2cc(-c3ccccc3)c3c(NC4CCCC4)ncnc32)cc1	?	5%	-20%	nt	15µM*	13µM*
COC(=O)C1=C(C(=O)OC)SC2(S1)C(C(=O)OC)=C(C(=O)OC)SC1=C2c2cc(C)ccc2NC1(C)C	-25%	7%	-3%	-21	21µM*	15µM*
CN(C(=O)c1ccc(NC(=O)Cc2ccc(NC(=O)C3CCCN(C(=O)C4CCC4)C3)cc2)cc1)C1CCCC1 (configuration not stated)	-11%	nt	5%	6	?	?
C=CCn1c(SCC(=O)N(C(C)CC)C2CCS(=O)(=O)C2)nc2ccccc2c1=O (configuration not stated)	-2%	-8%	7.1µM*	-15	?	-14%
COc1cccc(CNC(=O)c2c(C)oc3nc(C)nc(N4CCOCC4)c23)c1	0%	2%	-20%	nt	-9%	-5%
CCC(C)(C)c1nnc(NC(=O)C2CC(=O)N(CCc3ccc(F)cc3)C2)s1 (configuration not stated)	-27%	7%	-14%	38	2%	-5%
Cc1sc(NC(=O)c2cccc(N3C(=O)CCC3=O)c2)nc1-c1ccccc1	0%	nt	-21%	-57*	-5%	?
CCn1cc2nc(SCc3cccc(C(F)(F)F)c3)n(Cc3ccc(Cl)cc3)c(=O)c2n1	-4%	5%	7%	nt	15µM*	8.2µM*
Cc1cc(SCc2ccc(Cl)cc2Cl)nc(=O)[nH]1	0%	0%	-17%	13	?	10µM*
Cc1ccc(-c2nnc(N3CCC(C)CC3)c3ccccc23)cc1	?	0%	-27%	-14	13µM*	8.2µM*
CO[C@@H]1COC(=O)[C@@H](C)NC(=O)C/C=C\[C@@H](C)[C@H](NS(=O)(=O)c2ccc(C)cc2)COC(=O)[C@H](C)NC(=O)C/C=C\[C@H]1C	nt	2%[21 µM]	nt	nt	nt	nt
CCCOc1ccc(C(=O)NNC(=S)NC(=O)c2ccccc2[N+](=O)[O-])cc1	-19%	nt	-20%	52	10µM*	10µM*
SMILES	TGFb SMAD3 inh	TDP1 inh	HepG2 tox	IL-1B inflam inh	TDP1 cell CPT	DT40 TDP1 no CPT
CCc1ccc(C2c3c(-c4ccccc4)n[nH]c3C(=O)N2c2ccc(C(=O)O)cc2)cc1 (configuration not stated)	-1%	5%	0%	nt	1%	-2%
CSC1=NCCN1C(=O)c1c(-c2c(F)cccc2Cl)noc1C	49%	-2%	60%	39	5%	-13%
O=C(NCC(c1ccco1)N1CCc2ccccc2C1)C(=O)Nc1cc(F)ccc1F (configuration not stated)	?	nt	2%	5	-29%	?
CC(C)(C)OC(=O)NCC(=O)NNC(=O)c1cc2ccccc2[nH]1	nt	0%	nt	nt	nt	nt
CN(C)CC1CCC/C(=C/c2ccc(Cl)cc2)C1=O (configuration not stated)	?	nt	-4%	-24	0.52µM*	0.58µM*
C=CCOc1c(Br)cc(CNc2ccc3[nH]c(=O)[nH]c3c2)cc1OCC	-14%	2%	-28%	nt	?	?
CN(C)/N=C/c1ccc(/C=N/NC(N)=S)o1	-2%	-3%	-14%	9	-7%	-28%
CC(C)(C)c1ccc(-c2nnc3sc(-c4ccncc4)nn23)cc1	38%	3%	-16%	-6	13µM*	?
CCc1ccccc1NC(=O)CN1CCN(CC(=O)Nc2cc(C)ccc2OC)CC1	-21%	10%	-17%	-2	?	6.5µM*
Cc1cc(C)cc(N2C(=O)CSC23C(=O)N(Cc2c(F)cccc2Cl)c2ccccc23)c1 (configuration not stated)	?	8%	-17%	nt	16µM*	16µM*
